Target: HIP1R
Test: pooled miR-30 sensor sort-seq; sequence = guide strand
Conditions: shRNA
Note: reference of the scale not given here.

| Sequence | sensor-assay potency score (higher = more potent) |
| --- | --- |
| TTTGTCAAGCTGGTGGTCCTGT | 0.332 |
| TTGAGCTGTCGGAAAACTGATT | -1.02 |
| TACCTCATCTGTCACCTCCAGG | -0.947 |
| TTGAGGTGGAAGGAGATCTTGG | -0.812 |
| TTCTTGGTGGTTACACTTCGGG | -1.05 |

Target: HIST1H2BM
Test: as above
Conditions: shRNA

| Sequence | sensor-assay potency score (higher = more potent) |
| --- | --- |
| TTCCATCCTTCTTCTGAGCCTT | -0.589 |
| TTAATGGCCTTCTTGGAGCCTT | -0.535 |
| ATACACAGAGTAGCTCTCCTTG | -0.936 |
| TTGTACACATACACAGAGTAGC | -0.844 |
| TCCATCCTTCTTCTGAGCCTTG | -1.16 |
| TTTGCGCTTCTTTCCATCCTTC | -0.136 |
| TACACAGAGTAGCTCTCCTTGC | -0.828 |
| TAGCCTTGGAAGAGATGCCGGT | -0.26 |
| TACACATACACAGAGTAGCTCT | -0.419 |
| TAGCAGTAGGCGCACGGCCGTC | -1.42 |
| TTCTTTCCATCCTTCTTCTGAG | -0.665 |
| TTGTTAATGGCCTTCTTGGAGC | -1.15 |

Target: HIST1H2BN
Test: as above
Conditions: shRNA

| Sequence | sensor-assay potency score (higher = more potent) |
| --- | --- |
| TTCTTCTGGGCCTTTGTCACTG | -0.654 |
| TTGGACGAGATACCGGTGTCGG | -1.16 |
| TACACGTACACGGAGTAGCTCT | -0.756 |
| TCGAAGATGTCATTGACGAAGG | -1.38 |
| TTCTGGGCCTTTGTCACTGCCT | -1.05 |
| TTGGAGCCTTTCTTCGGGGCAG | -0.909 |
| TGGCCTTGGACGAGATACCGGT | -1.2 |
| TCACTGCCTTCTTGGAGCCTTT | -1.34 |
| TTGTACACGTACACGGAGTAGC | -0.485 |
| TTCTTGGAGCCTTTCTTCGGGG | -0.852 |
| TCTTCTGGGCCTTTGTCACTGC | -0.0714 |
| TTGCCGTCCTTCTTCTGGGCCT | -0.777 |
| TTTGTCACTGCCTTCTTGGAGC | -0.47 |

Target: HIST1H4A
Test: as above
Conditions: shRNA

| Sequence | sensor-assay potency score (higher = more potent) |
| --- | --- |
| TATAGGTGACAGCGTCACGGAT | -1.01 |
| TGACTGTCTTGCGCTTGGCGTG | -1.68 |
| TCTCCTCGTAGATCAGACCAGA | -0.957 |
| ATGTTGTCACGCAACACCTTGC | -1.02 |
| TCACGCAACACCTTGCGGTGGC | 0.266 |
| TTGTCACGCAACACCTTGCGGT | -0.404 |
| ATAGGTGACAGCGTCACGGATC | -0.773 |
| TAGACCACGTCCATGGCAGTGA | -0.363 |
| TGTCACGCAACACCTTGCGGTG | -1.69 |
| AACACCTTGAGCACCCCGCGAG | -0.99 |

Source: the OligoGym collection
